# Assay results: PubChem BioAssay (Tox21)
# A number with no mark means an inactive call. Calls of active or inactive are those of the source. The call rests on the fitted dose curve.
# Molecular target: Gonadotropin-releasing hormone receptor (Homo sapiens) (UniProt P30968)
# Assay: Human gonadotropin-releasing hormone receptor (GnRHR) small molecule agonists, calcium flux assay in GnRHR-HEK293 cells (AID 1920063); further: nearly all actives have a fitted effect of over 35% in size
# Conditions: calcium flux fluorescence, agonist mode; series mostly up to 57.6 µM; activity change: at the top concentration
# Description: National Center for Advancing Translational Sciences [NCATS]
# Division of Preclinical Innovation [DPI]
# U.S. Environmental Protection Agency [EPA]
# National Institutes of Environmental Health Sciences [NIEHS]
# National Toxicology Program [NTP]
# U.S. Food and Drug Administration [FDA]
# Gonadotropin-releasing hormone receptor (GnRHR) is a G-protein-coupled receptor (GPCR) and acts (through phospholipase C) to increase intracellular inositol trisphosphate and then release intracellular calcium stores. Cell-based GnRHR-Hek293 calcium influx assay is using HEK293 cells that have been genetically engineered to express the human GnRHR, which activity can be measured by calcium signaling. A compound/drug can activate (agonist) GnRHR that can be monitored by levels of intracellular calcium.
# GnRHR-HEK293 cells developed by Codex Corp contain human GnRHR reporter gene, which was stably integrated into HEK 293 cells. The compound activation can be detected by fluorescence intensity via calcium flux assay. This cell line has been used to screen the Tox21 10K compound library to identify GnRHR agonists.
# GnRHR-Hek293 cells were dispensed at 1500cells/4uL/well in 1536-well black wall/clear bottom plates using a multidrop dispenser. After the assay plates were incubated at a 37 C/5% CO2 incubator for 18 hours, 4 uL of Calcium Dye Solution was added to each well. The plates were incubated at 37 C for 1 hour. For agonist mode, 23 nL of compounds dissolved in DMSO, positive controls or DMSO only was transferred to the assay plate by a pin tool station. The fluorescence intensity in the plates was measured using FDSS 7000EX kinetic plate reader with a filter set of Ex/Em=480/540 for 3 min at 1 sec intervals. Each test compound was measured at 15 concentrations and in triplicates.
# On the % scale 0 is the no-effect control and ±100 the full control effect; potency means the concentration at half of the fitted maximal effect.
# Sequence of Gonadotropin-releasing hormone receptor (Homo sapiens) (P30968 whole entry, looked up): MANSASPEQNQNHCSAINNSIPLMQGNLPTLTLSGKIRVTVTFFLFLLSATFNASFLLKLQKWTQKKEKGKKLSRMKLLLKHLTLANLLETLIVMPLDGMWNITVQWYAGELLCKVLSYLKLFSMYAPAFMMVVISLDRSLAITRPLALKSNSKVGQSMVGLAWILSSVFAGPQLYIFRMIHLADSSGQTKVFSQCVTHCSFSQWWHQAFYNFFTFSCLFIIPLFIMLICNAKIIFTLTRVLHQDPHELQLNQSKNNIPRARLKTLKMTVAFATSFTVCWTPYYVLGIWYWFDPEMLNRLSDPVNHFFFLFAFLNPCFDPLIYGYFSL
Structure (SMILES),activity change,Potency
CNC(C)Cc1ccc2c(c1)OCO2 (stereo not given),1.2%,
CC(C)=CCOc1c2occc2cc2ccc(=O)oc12,"-1.7% [at 26.4 µM, active compounds read high]",
CN1C(=O)COc2c(C(=O)NC3CN4CCC3CC4)cc(Cl)cc21 (stereo not given),"-0.574% [at 26.4 µM, active compounds read high]",
Fc1cccc(Cl)c1CCl,-0.601%,
CC(C)(O)c1cnn2c(-c3ccc(F)c(-c4c(F)cccc4C#N)c3)cnc2n1,,38.9 µM (active)
O=C(N/N=C/c1ccc([N+](=O)[O-])o1)c1cc([N+](=O)[O-])cc([N+](=O)[O-])c1O,"-1.22% [at 26.4 µM, active compounds read high]",
CC1(C)C(C(=O)OC(C#N)c2cccc(Oc3ccccc3)c2)C1(C)C (stereo not given),,inactive
COC(=O)C1=CCCN(C)C1,,1.07 µM (active)
COC(=O)/C=C(\C)OP(=O)(OC)OC,-1.21%,
CCN(CCO)CCn1c(Cc2ccccc2)nc2c1c(=O)n(C)c(=O)n2C,"0.99% [at 26.4 µM, active compounds read high]",
COC(=O)C(c1ccccc1)C1CCCCN1 (stereo not given),1.16%,
NP(N)(=O)NC(=O)c1ccc(F)cc1,"-0.64% [at 26.4 µM, active compounds read high]",
CCCCCCCCCCCCCN1CC(C)OC(C)C1 (stereo not given),-0.0516%,
OP(O)c1ccccc1,-0.21%,
Clc1ccccc1-c1ccccc1Cl,8.12%,
Nc1ccc([N+](=O)[O-])cc1Cl,-1.32%,
ClC1=C(Cl)C2(Cl)C(CBr)CC1(Cl)C2(Cl)Cl (stereo not given),,inactive
CCCCCCC[CH2][Sn]([Cl])([Cl])[CH2]CCCCCCC,-0.253%,
CCCN(CCCl)c1c([N+](=O)[O-])cc(C(F)(F)F)cc1[N+](=O)[O-],-1.31%,
C[C@H]1CNCCc2ccc(Cl)cc21,"8.05% [at 26.4 µM, active compounds read high]",

Structure (SMILES),activity change,Potency
C=C(Cl)Cl,-0.16%,
CCOC(=O)N(C)C(=O)CSP(=S)(OCC)OCC,-0.941%,
O=[N+]([O-])c1ccc(CCl)cc1,-0.32%,
COC(=O)C(C)Oc1ccc(Oc2ccc(Cl)cc2Cl)cc1 (stereo not given),-0.862%,
CCc1ccccc1N,-0.507%,
C#CCN1C(=O)COc2cc(F)c(N3C(=O)C4=C(CCCC4)C3=O)cc21,0.0998%,
CCOC(=O)C(Cl)C(C)=O (stereo not given),1.68%,
N[C@@H](Cc1ccc(Oc2cc(I)c(O)c(I)c2)c(I)c1)C(=O)O,"1.48% [at 26.4 µM, active compounds read high]",
Cc1cccc(C)c1NC1=NCCCS1,"0.246% [at 26.4 µM, active compounds read high]",
CCOC(=O)COc1ccc(Cl)cc1Cl,-0.976%,
CC1=C2C[C@H]3[C@@H](CC=C4C[C@@H](O)CC[C@@]43C)[C@@H]2CC[C@]12O[C@@H]1C[C@H](C)CN[C@H]1[C@H]2C,"5.7% [at 26.4 µM, active compounds read high]",
CCN(CC)C(C)C(=O)c1ccccc1 (stereo not given),"1.16% [at 26.4 µM, active compounds read high]",
CCC[CH2][Sn]([CH2]CCC)([CH2]CCC)[CH2]CCC,15.3%,
ClP(Cl)(Cl)(Cl)Cl,0.208%,
O=[N+]([O-])c1ccc2c3c(cccc13)CC2,-0.0987%,
CCOC(=O)NC(C)(C)Cc1ccc(Cl)cc1,"5.11% [at 26.4 µM, active compounds read high]",
CC(C)(CCl)C(=O)Cl,-1.76%,
CCOP(=S)(OCC)SCSCC,4.24%,
O=Cc1ccc2c(c1)OCO2,-1.08%,
CCC1(c2cccc(O)c2)CCCCN(C)C1 (stereo not given),"-0.0719% [at 26.4 µM, active compounds read high]",
